# Measured values published in a collection of fitness landscapes (doi:10.1016/j.celrep.2020.107928).
# The full ranking holds about 81,000 sequences; the median of “one-hybrid fitness for binding parS DNA” is about -0.17, and the highest 2% start at about 0.51. Only a selection was taken, and the highest values are over-represented in it overall.
# B1: Caulobacter ParB omega fusion; a variant is named by its letters at X, in order, B8GW30 (parent)
# chain: MESVVVGEPGMSEGRRGLGRGLSALLGEVDAAPAQAPGEQLGGSREAPIEILQRNPDQPRRTFREEDLEDLSNSIREKGVLQPILVRPSPDTAGEYQIVAGERAWRAAQRAGLKTVPIMVRELDDLAVLEIGIIENVQRADLNVLEEALSYKVLMEKFERTQENIAQTIGKSXSHVANXMRLLXLPDEVQSYLVSGELTAXHARAIAAAADPVALAKQIIEGGLSVRETEALARKAPNLSAGKSKGGRPPRVKDTDTQALESDLSSVLGLDVSIDHRGSTGTLTITYATLEQLDDLCNRLTRGI
# Variants of: B1
# Test: one-hybrid fitness for binding parS DNA (scaled: cognate 1, non-cognate 0); higher = stronger binding
# Conditions: with parS DNA site
# Summary of the method: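 The reporter was HIS3, with the binding site 19 bp from the promoter, in E. coli USO used for bacterial one-hybrid selection of Caulobacter ParB libraries with four specificity codons randomised. Growth was on M9 lacking histidine, with 0.1 mM IPTG and 5 mM 3-AT, for 48 hours at 37°C. Illumina sequencing covered plasmids before and after selection; three replicate libraries were pooled and variants with under 10 reads dropped. A fitness score is the log change in variant-to-wild-type read ratio, rescaled to the cognate and non-cognate references.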
row,Variant,one-hybrid fitness for binding parS DNA
1,THYN,≤ 0.2
2,TFIW,≤ 0.2
3,SPRC,≤ 0.2
4,DYFS,≤ 0.2
5,HAPN,≤ 0.2
6,RKAW,≤ 0.2
7,FTYI,≤ 0.2
8,RVVV,≤ 0.2
9,SIHC,≤ 0.2
10,LMAG,≤ 0.2
11,QCAE,≤ 0.2
12,RLFC,0.948
13,RLAM,0.342
14,RLAC,0.995
15,RLFH,0.258
16,RLFP,≤ 0.2
17,RLAR,≤ 0.2
18,FKTR,≤ 0.2
19,LCPN,≤ 0.2
20,GYEP,≤ 0.2
21,RACA,0.609
22,RAPA,0.231
23,RAYA,0.602
24,RANA,0.595
25,RADA,0.563

row,Variant,one-hybrid fitness for binding parS DNA
1,NANA,≤ 0.2
2,DACA,≤ 0.2
3,RAIA,0.461
4,FRDR,≤ 0.2
5,TQKT,≤ 0.2
6,WTHY,≤ 0.2
7,REHK,≤ 0.2
8,GALF,≤ 0.2
9,VMFV,≤ 0.2
10,LLFI,≤ 0.2
11,NAQA,≤ 0.2
12,DARA,≤ 0.2
13,RAQA,0.548
14,RARA,0.658
15,NARA,≤ 0.2
16,PICM,≤ 0.2
17,LVHY,≤ 0.2
18,WEWS,≤ 0.2
19,SNSE,≤ 0.2
20,RTDN,0.404
21,RTNN,0.424
22,RTDH,≤ 0.2
23,RTND,≤ 0.2
24,RTDS,0.989
25,RTNS,0.874

row,Variant,one-hybrid fitness for binding parS DNA
1,FLHS,≤ 0.2
2,LGVG,≤ 0.2
3,ALYT,≤ 0.2
4,QTLN,≤ 0.2
5,DVLN,≤ 0.2
6,TSTW,≤ 0.2
7,EGNL,≤ 0.2
8,RQNN,0.435
9,RQNC,0.947
10,RQDC,0.863
11,RQDK,≤ 0.2
12,RQND,0.221
13,RQDQ,≤ 0.2
14,AQKR,≤ 0.2
15,ICTY,≤ 0.2
16,TAVI,≤ 0.2
17,FVPC,≤ 0.2
18,LNCS,≤ 0.2
19,NVAA,≤ 0.2
20,RVAA,0.582
21,RVFA,0.611
22,DVAA,≤ 0.2
23,ELAG,≤ 0.2
24,GGPT,≤ 0.2
25,CRIG,≤ 0.2

row,Variant,one-hybrid fitness for binding parS DNA
1,ILFC,≤ 0.2
2,DQVG,≤ 0.2
3,LIPT,≤ 0.2
4,RQID,≤ 0.2
5,RQIP,≤ 0.2
6,RQIC,0.735
7,RQIT,0.647
8,RQPN,≤ 0.2
9,RQIY,0.256
10,RQPS,0.535
11,RQPT,0.387
12,RQIR,≤ 0.2
13,RQIS,0.87
14,RQPP,≤ 0.2
15,RQPC,0.426
16,PHRE,≤ 0.2
17,KTEC,≤ 0.2
18,QHGS,≤ 0.2
19,NLTC,≤ 0.2
20,VSIA,≤ 0.2
21,TPVW,≤ 0.2
22,SHLF,≤ 0.2
23,STKF,≤ 0.2
24,TPQT,≤ 0.2
25,VRSR,≤ 0.2

row,Variant,one-hybrid fitness for binding parS DNA
1,VFSG,≤ 0.2
2,HISS,≤ 0.2
3,ADIG,≤ 0.2
4,PGTC,≤ 0.2
5,LVVH,≤ 0.2
6,HWLK,≤ 0.2
7,MKPK,≤ 0.2
8,SPFG,≤ 0.2
9,RLNP,≤ 0.2
10,RLNT,0.908
11,RLDT,0.806
12,RLDM,0.299
13,RLDR,≤ 0.2
14,RLNN,0.455
15,HMTH,≤ 0.2
16,YIMG,≤ 0.2
17,ADTW,≤ 0.2
18,VKGM,≤ 0.2
19,WSTL,≤ 0.2
20,RAKN,0.462
21,RAVT,0.77
22,RAVQ,0.23
23,RAKD,≤ 0.2
24,RAVK,≤ 0.2
25,RAKT,0.824

row,Variant,one-hybrid fitness for binding parS DNA
1,RMYE,≤ 0.2
2,FKCS,≤ 0.2
3,AGFC,≤ 0.2
4,RTAD,≤ 0.2
5,RTFH,0.246
6,RTFP,≤ 0.2
7,RTFS,1.03
8,RTAS,0.968
9,RTAP,≤ 0.2
10,LFRV,≤ 0.2
11,GSFC,≤ 0.2
12,RVWI,≤ 0.2
13,RWYY,0.248
14,RWVP,≤ 0.2
15,RWKS,0.961
16,RWKY,0.565
17,RWVN,≤ 0.2
18,RWKH,0.228
19,RWKP,≤ 0.2
20,RWVY,≤ 0.2
21,RWVS,0.616
22,YYVT,≤ 0.2
23,MVNS,≤ 0.2
24,FTLM,≤ 0.2
25,AFVL,≤ 0.2

row,Variant,one-hybrid fitness for binding parS DNA
1,RKVT,0.795
2,RKKM,0.231
3,RKKF,0.238
4,RKVD,≤ 0.2
5,RKKT,0.604
6,RKVR,≤ 0.2
7,RPEH,≤ 0.2
8,KRWH,≤ 0.2
9,QVGR,≤ 0.2
10,CDRV,≤ 0.2
11,YIYL,≤ 0.2
12,MNCF,≤ 0.2
13,ICRD,≤ 0.2
14,RTQD,0.202
15,RIQH,≤ 0.2
16,RAQD,≤ 0.2
17,RAQS,0.998
18,RTQH,0.332
19,RDQS,≤ 0.2
20,RTQS,0.951
21,RIQD,≤ 0.2
22,RCQS,0.986
23,RIQS,0.99
24,RPQS,≤ 0.2
25,RAQN,0.436

row,Variant,one-hybrid fitness for binding parS DNA
1,CQTC,≤ 0.2
2,RWDL,≤ 0.2
3,WRAH,≤ 0.2
4,AEGK,≤ 0.2
5,AIFS,≤ 0.2
6,DPKT,≤ 0.2
7,RSQN,0.427
8,RSQD,≤ 0.2
9,RMQH,0.313
10,RHQN,0.382
11,RHQS,0.927
12,RMQN,0.501
13,RFQN,0.457
14,RFQH,≤ 0.2
15,RSQS,0.984
16,RHQH,≤ 0.2
17,RMQS,1.02
18,RFQS,1
19,GAHD,≤ 0.2
20,TLCR,≤ 0.2
